# Reference: PubChem BioAssay AID886 (National Center for Advancing Translational Sciences (NCATS), 2007)
# Where “and” joins values, the source holds several entries; their conditions need not be identical. Equal entries are not always repeated. Hit rate of the full screen: of about 73,000 compounds, about 2,500 (3.4%) were called active. Where a call stands in place of a potency, no number is given. Inconclusive results (about 7%) are left out. This is one part of a sample in which actives are shown more often than they occur. A number with no mark means an inactive call. The call rests on the fitted dose curve; in most records, active means well fitted inhibition curve with a large enough effect; inconclusive means small, poorly fitted or top-dose-only effect; inactive means no such curve, though single readings can be large or run the other way.
# Molecular target: 3-hydroxyacyl-CoA dehydrogenase type-2 (Homo sapiens) (UniProt Q99714)
# Sequence (Q99714 whole entry, looked up): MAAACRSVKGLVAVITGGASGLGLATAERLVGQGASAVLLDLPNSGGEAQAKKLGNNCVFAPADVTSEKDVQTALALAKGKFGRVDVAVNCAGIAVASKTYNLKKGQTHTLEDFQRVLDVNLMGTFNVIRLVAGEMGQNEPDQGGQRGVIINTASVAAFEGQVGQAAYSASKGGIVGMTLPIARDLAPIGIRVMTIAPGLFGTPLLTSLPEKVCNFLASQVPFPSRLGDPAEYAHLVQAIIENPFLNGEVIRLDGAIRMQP
# Sequence (Q99714 whole entry, looked up): as above
# Experiment: qHTS Assay for Inhibitors of HADH2 (Hydroxyacyl-Coenzyme A Dehydrogenase, Type II); further: nearly all actives have a fitted effect of over 60% in size
# Conditions: recombinant HADH2, NADH fluorescence, beta-hydroxybutyryl-CoA; series mostly up to 57.1 µM
# In short: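 Activity measured as NADH fluorescence gain (360/450 nm), taken as the change between first and last reads of a 4-min kinetic run. Conditions: pH 9.0 Tris buffer, 20 nM E. coli-expressed His-tagged enzyme, 1 mM NAD+, 90 uM beta-hydroxybutyryl-CoA; 15-min compound preincubation.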
# Potency means the concentration at half of the fitted maximal effect.
SMILES,"activity change, negative = inhibition",Potency
COC(=O)[C@@H]1[C@H]2C[C@H]3c4[nH]c5cc(OC)ccc5c4CCN3C[C@@H]2C[C@@H](OC(=O)c2cc(OC)c(OC)c(OC)c2)[C@@H]1OC,,inactive
COC(=O)[C@@]1(Cc2ccc(F)cc2)[C@H]2c3cc(C(=O)N4CCCC4)n(Cc4ccc(OC(F)(F)F)cc4)c3C[C@H]2CN1C(=O)c1ccccc1,,inactive
O=C(Nc1nncs1)c1ccccc1NS(=O)(=O)c1cccs1,,31.6 µM (active)
O=C1CC(c2cccc(Br)c2)C2=C(CCCC2=O)N1 (configuration not stated),,inactive
Cc1c(S(=O)(=O)O)ccc(N=Nc2c(O)c(C(=O)O)cc3ccccc23)c1Cl,14% [at 11.4 µM],
CCCCCCCCCCCC(=O)O,,inactive
Cc1cc(C)cc(C#CC2C=CC(Oc3ccc(C4CCCC4)cc3)C(CO)O2)c1 (configuration not stated),10.7% [at 11.4 µM],
COC(=O)[C@@]1(Cc2ccc(OC)cc2)[C@H]2c3cc(C(=O)N4CCCC4)n(Cc4ccc(C(F)(F)F)nc4)c3C[C@H]2CN1C(=O)c1ccccc1,,inactive
CCCCCCc1ccc(O)cc1O,,inactive
O=C(CN1C(=O)CCS(=O)(=O)c2ccccc21)NCc1ccc(F)cc1,,inactive
CC(N)=NCc1cccc(CN)c1,,inactive
CN(C)c1ncc2nc(-c3ccc(F)cc3)c(=O)n(Cc3ccc(F)cc3)c2n1,,inactive
CCn1c(=N)c(C(=O)NCCCOC)cc2c(=O)n3cccc(C)c3nc21,,3.98 µM (active)
CCCc1nc2ccccc2c(C(=O)OCc2nnc(-c3cc(OC)c(OC)c(OC)c3)o2)c1CC,,inactive
COc1cccc([C@H](O)Cn2cc(-c3ccc(CON=C(C)C)cc3)nn2)c1,4.01% [at 11.4 µM],
O=C(NCc1ccccn1)c1ccc2nc(-c3ccco3)c(-c3ccco3)nc2c1,,5.01 µM (active)
CCCc1[nH]nc2c1C(c1ccc(OC(=O)c3ccco3)cc1)C(C#N)=C(N)O2 (configuration not stated),,inactive
CC(C)c1cc(CN(C)C)c(O)c(C(C)(C)C)c1,-0.755% [at 11.4 µM],
CCOc1ccc2[nH]c(=O)c(C(c3nnnn3CCOC)N3CCOCC3)cc2c1 (configuration not stated),,25.1 µM (active)
Cc1cc(C)c2c(n1)nn1c(-n3ccnc3)cc(C)nc21,,inactive
COCC(=O)N1CCC2(CCCN(c3ccccc3)C2)CC1,,inactive
O=C(OCC(COC(=O)c1ccccc1)(COC(=O)c1ccccc1)COC(=O)c1ccccc1)c1ccccc1,,inactive

SMILES,"activity change, negative = inhibition",Potency
Cc1cc(C)c2c(n1)nn1c(N3CCN(c4cccc(Cl)c4)CC3)cc(C)nc21,,inactive
CC[C@@H]1Cc2cc(O)ccc2C2=C1c1ccc(O)cc1C[C@H]2CC,,25.1 µM (active)
COc1ccc(/C=C/NC(=O)c2ccc(OC)cc2)cc1,-13.3% [at 11.4 µM],
CCCc1[nH]nc2c1C(C1CC=CCC1)C(C#N)=C(N)O2 (configuration not stated),,inactive
O=C(O)[C@@H](S)[C@H](S)C(=O)O,,1 µM (active)
CC(C)CSC[C@@H]1O[C@H](n2cnc3c(N)nccc32)[C@H](O)[C@@H]1O,7.39% [at 11.4 µM],
C=CC(=C)CCC=C(C)C,,inactive
O=C(NCc1ccc2c(c1)OCO2)c1ccc2c(c1)C(=O)N(CC1CCCO1)C2=O (configuration not stated),,inactive
CCS(=O)(=O)N(C)[C@@H]1c2cc(C#N)ccc2OC(C)(C)[C@H]1O,,inactive
COc1ccccc1C(=O)n1nc(-c2ccccc2)nc1N,,inactive
O=S(=O)(O)c1ccc(O)c2ncccc12.O=S(=O)(O)c1ccc(O)c2ncccc12.[Zn],-19.7% [at 11.4 µM],
CC1CCN(C(=O)CSc2ccc3nnc(-c4cccc(F)c4)n3n2)CC1,,inactive
O=C(Cn1c(=O)sc2ccccc21)Nc1nc2c(s1)CCCC2,,inactive
COc1cccc(Cn2c(=O)c(CCc3ccccc3)nc3cnc(N(C)C)nc32)c1,,inactive
O=C(Oc1ccc2c(c1)CN(Cc1ccccc1)CO2)c1ccccc1,-11.9% [at 11.4 µM],
CN(C)C(=O)/N=N\C(=O)N(C)C,,0.631 µM (active)
Cc1nc2cnc(N3CCNCC3)nc2n(CCc2ccccc2)c1=O,,inactive
CCOc1ccc(-c2nnc3ccc(SC)nn23)cc1,,inactive
O=C(O)c1cccc(S(=O)(=O)NCCO)c1,-11.5% [at 11.4 µM],
CCOC(=O)c1sc(=S)n2c1[nH]c(=O)c1ccc(C(=O)OC)cc12,,1 µM (active)
CCOc1cc(C2C(C(=O)OC)=CN(C3CCCC3)C=C2C(=O)OC)cc(Br)c1O,,inactive
CCN(Cc1ccncc1)C(=O)[C@@H](CO)c1ccccc1,,inactive

SMILES,"activity change, negative = inhibition",Potency
N#Cc1ccc(CN2CCCC3(CCN(C(=O)c4ccco4)CC3)C2)cc1,,inactive
COc1ccc(-c2cc3ccc(OCc4nn[nH]n4)cc3oc2=O)cc1,,3.16 µM (active)
CO[C@@H]1COC(=O)C/C=C\[C@H](C)[C@@H](NS(=O)(=O)c2ccc(C)cc2)COC(=O)C/C=C\[C@@H]1C,6.59% [at 11.4 µM] and 13.2% [at 11.4 µM],
COc1cccc(Cn2c(=O)c(-c3ccccc3)nc3cnc(OC)nc32)c1,,inactive
O=C(O)C1=CCCN(CCON=C(c2ccccc2)c2ccccc2)C1,,inactive
NC(=O)CSC1=Nc2ccccc2C2=NC(CCC(=O)NCc3ccc(F)cc3)C(=O)N12 (configuration not stated),,31.6 µM (active)
CCCCC/C=C/C=C/C=O,,inactive
COc1ccc(C(=O)N2CCC[C@@]3(CCN(C(=O)NC(C)C)C3)C2)cc1,,inactive
O=C(Nc1cccnc1)c1ccc2c(c1)OCO2,,inactive
COc1ccc(C(=O)n2nc(-c3ccc(C)cc3)nc2N)cc1OC,,31.6 µM (active)
COc1ccc(C[C@H](N)C(=O)N[C@@H]2[C@H](O)[C@H](n3cnc4c(N(C)C)ncnc43)O[C@@H]2CO)cc1,,inactive
COC(=O)C1=CN(C)C=C(C(=O)OC)C1c1ccc(Cl)cc1Cl,,inactive
Cc1cc(C(=O)O)ccc1[N+](=O)[O-],,inactive
c1n[nH]c(NCc2ccc3c(c2)OCO3)n1,,inactive
C/C(CCN1CCCCc2nc(C)c(C)cc21)=N\O[C@@H](C)c1cn([C@@H]2COC[C@@H]2O)nn1,-2.51% [at 11.4 µM],
CC/C=C/C/C=C/C/C=C/CCCCCCCC(=O)OCC,,inactive
COc1ccc(-n2c(=O)c(C)nc3cnc(N4CCOCC4)nc32)cc1,,inactive
COc1ccc(-c2n[nH]c(C)c2-c2ccc(OC)c(OC)c2)c(O)c1,,inactive
CC(C)NC[C@H](O)c1ccc2ccccc2c1,,inactive
Cc1ccc2nc(CC(=O)c3ccc4ccccc4c3)c(=O)[nH]c2c1,11.5% [at 11.4 µM],
O=C(CS(=O)(=O)Cc1ccccc1)NCC1CCCO1 (configuration not stated),,inactive
Cc1nc2c(c(=O)n1Cc1ccco1)c1nc3ccccc3nc1n2Cc1ccccc1,,25.1 µM (active)

SMILES,"activity change, negative = inhibition",Potency
CCC[C@H]1C(=O)N2C(N(C)C)=Nc3ccc(C)cc3N2C1=O,2.69% [at 25.6 µM],
O=C(CSc1nnc(-c2ccc(NS(=O)(=O)c3ccccc3)cc2)o1)NCC1CCCO1 (configuration not stated),,inactive
CCc1cc(=O)oc2cc(C)cc(OC(C)C(=O)O)c12 (configuration not stated),,inactive
CCOC(=O)CCc1c(C)c2ccc(OCc3nn[nH]n3)c(C)c2oc1=O,,25.1 µM (active)
COC(=O)NC(c1ccccc1)[C@]1(C(C)=O)CCCC1=O (some centres not stated),4.66% [at 11.4 µM],
CC(C)C1N=C2c3ccccc3N=C(SCC(=O)c3ccc(O)c(O)c3)N2C1=O (configuration not stated),,inactive
CCc1c(C)nc2cc(-c3cccs3)[nH]n2c1=O,,39.8 µM (active)
Cc1csc(NC(=O)NC2(C(F)(F)F)Oc3ccccc3O2)n1,,2 µM (active)
NS(=O)(=O)c1ccc(CCNC(=O)Nc2ccc(Cl)cc2)cc1,16% [at 11.4 µM],
COC(=O)[C@@]1(Cc2ccc(F)cc2)[C@@H]2[C@@H](CC(=O)[C@H]2CC(=O)C(=O)N2CCCC2)CN1C(=O)c1ccccc1,,inactive
COc1ccc2nccc(C(=O)O)c2c1,10.9% [at 25.6 µM],
O=c1cc(-c2ccccc2)[nH]c2nc(Cl)ccc12,,25.1 µM (active)
CCN1CCCC1CNC(=O)c1cc2c(=O)n(C)c3ccccc3c2n1C (configuration not stated),,31.6 µM (active)
Oc1ccc(-c2csc(Nc3cccnc3)n2)cc1,,inactive
Cc1cc2c(cc1C)NC1=C(N2)O[C@H](c2c[nH]c3ccc(COc4ccccc4)cc23)C1=O,0.634% [at 11.4 µM],
CN1CCN2c3ccccc3Cc3ccccc3[C@@H]2C1,,inactive
CN1C(=O)c2ccc(NC(=O)C3CCCCC3)cc2C1=O,,inactive
Cc1cccc(-n2c(N)c(C(=O)N3CCN(C)CC3)sc2=S)c1,,0.631 µM (active)
CCCC[C@H]1C(=O)N(c2ccccc2)N(c2ccc(O)cc2)C1=O,,inactive
CO[C@@H]1/C=C\O[C@]2(C)Oc3c(C)c(O)c4c(O)c(c(CN(C)C)c(O)c4c3C2=O)NC(=O)/C(C)=C\C=C[C@@H](C)[C@@H](O)[C@H](C)[C@@H](O)[C@H](C)[C@H](OC(C)=O)[C@@H]1C,-4.82% [at 11.4 µM],
Cn1c(=O)c(-c2ccccc2)nc2cnc(N3CCNCC3)nc21,,inactive
